Reference: PubChem BioAssay AID1159580 (chemical genetic matrix, 2015)
Among all 5,500 compounds or so, about 2,000 (36%) were called active. About 18% were inconclusive and are not listed. No stated cut-off is given here; in the data, active means normalized growth mostly below about 0.91 (no sharp cut-off); inconclusive means no clear call, values can overlap the other calls; inactive means mostly above about 0.92. The list shows a part of the results.

Assay: chemical genetic growth profiling, strain panel (AID 1159580);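 further: tested at 20 µM; growth read once vehicle control cultures reached saturation at 30 °C; 1 = growth at the plate median or of vehicle wells; lower values mean less growth of the strain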
Conditions: growth OD
[1] = S. cerevisiae deletion strains, locus YHR030C, strain SLT2, hits give low values

Measured: normalized growth

CC1(C)C/C(=N/Nc2ccc(C(F)(F)F)cc2)c2cc(C(C)(C)C)c(O)c(O)c2O1
inactive: S. cerevisiae deletion strains, locus YAR019C, strain CDC15, hits give low values 0.989 | S. cerevisiae deletion strains, locus YBL105C, strain PKC1, hits give low values 0.978 | S. cerevisiae deletion strains, locus YBR135W, strain CKS1, hits give low values 0.977 | S. cerevisiae deletion strains, locus YBR136W, strain MEC1, hits give low values 0.978 | S. cerevisiae deletion strains, locus YBR160W, strain CDC28, hits give low values 0.976 | S. cerevisiae deletion strains, locus YDL017W, strain CDC7, hits give low values 0.976 | S. cerevisiae deletion strains, locus YDL028C, strain MPS1, hits give low values 0.96 | S. cerevisiae deletion strains, locus YDL108W, strain KIN28, hits give low values 0.976 | S. cerevisiae deletion strains, locus YDL132W, strain cdc53, hits give low values 0.977 | S. cerevisiae deletion strains, locus YDR052C, strain DBF4, hits give low values 0.975 | S. cerevisiae deletion strains, locus YDR054C, strain cdc34, hits give low values 0.968 | S. cerevisiae deletion strains, locus YDR226W, strain ADK1, hits give low values 0.988 | S. cerevisiae deletion strains, locus YER133W, strain GLC7, hits give low values 0.896 | S. cerevisiae deletion strains, locus YFL009W, strain cdc4, hits give low values 0.979 | S. cerevisiae deletion strains, locus YFL029C, strain CAK1, hits give low values 0.978 | S. cerevisiae deletion strains, locus YFR003C, strain YPI1, hits give low values 0.981 | S. cerevisiae deletion strains, locus YFR028C, strain CDC14, hits give low values 0.98 | S. cerevisiae deletion strains, locus YIL147C, strain SLN1, hits give low values 0.975 | S. cerevisiae deletion strains, locus YJL157C, strain FAR1, hits give low values 0.896 | S. cerevisiae deletion strains, locus YJR016C, strain ILV3, hits give low values 0.991 | S. cerevisiae deletion strains, locus YKL193C, strain SDS22, hits give low values 0.973 | S. cerevisiae deletion strains, locus YKL203C, strain TOR2, hits give low values 0.731 | S. cerevisiae deletion strains, locus YLR403W, strain SFP1, hits give low values 0.865 | S. cerevisiae deletion strains, locus YMR001C, strain CDC5, hits give low values 0.98 | S. cerevisiae deletion strains, locus YMR277W, strain FCP1, hits give low values 0.977 | S. cerevisiae deletion strains, locus YNL006W, strain LST8, hits give low values 0.975 | S. cerevisiae deletion strains, locus YNL161W, strain CBK1, hits give low values 0.976 | S. cerevisiae deletion strains, locus YNL207W, strain RIO2, hits give low values 0.976 | S. cerevisiae deletion strains, locus YNL222W, strain SSU72, hits give low values 0.995 | S. cerevisiae deletion strains, locus YOL078W, strain AVO1, hits give low values 0.975 | S. cerevisiae deletion strains, locus YOR329C, strain SCD5, hits give low values 0.983 | S. cerevisiae deletion strains, locus YPL209C, strain IPL1, hits give low values 0.983 | S. cerevisiae deletion strains, locus YPR025C, strain CCL1, hits give low values 0.981 | S. cerevisiae deletion strains, strain TSCII, hits give low values 0.986
active: S. cerevisiae deletion strains, locus YDL214C, strain PRR2, hits give low values 0.481 | S. cerevisiae deletion strains, locus YDR477W, strain SNF1, hits give low values 0.6 | S. cerevisiae deletion strains, locus YER123W, strain YCK3, hits give low values 0.375 | S. cerevisiae deletion strains, locus YFR019W, strain FAB1, hits give low values 0.436 | S. cerevisiae deletion strains, locus YGR040W, strain KSS1, hits give low values 0.635 | S. cerevisiae deletion strains, locus YGR052W, strain FMP48, hits give low values 0.347 | S. cerevisiae deletion strains, locus YGR092W, strain DBF2, hits give low values 0.214 | [1] 0.246 | S. cerevisiae deletion strains, locus YHR079C, strain IRE1, hits give low values 0.29 | S. cerevisiae deletion strains, locus YHR082C, strain KSP1, hits give low values 0.314 | S. cerevisiae deletion strains, locus YHR205W, strain SCH9, hits give low values 0.0779 | S. cerevisiae deletion strains, locus YJL095W, strain BCK1, hits give low values 0.283 | S. cerevisiae deletion strains, locus YJL128C, strain PBS2, hits give low values 0.129 | S. cerevisiae deletion strains, locus YJR066W, strain TOR1 (second series), hits give low values 0.355 | S. cerevisiae deletion strains, locus YJR066W, strain TOR1, hits give low values 0.36 | S. cerevisiae deletion strains, locus YKL048C, strain ELM1, hits give low values 0.275 | S. cerevisiae deletion strains, locus YKL067W, strain YNK1, hits give low values 0.532 | S. cerevisiae deletion strains, locus YKL101W, strain HSL1, hits give low values 0.204 | S. cerevisiae deletion strains, locus YLR113W, strain HOG1, hits give low values 0.199 | S. cerevisiae deletion strains, locus YLR133W, strain CKI1, hits give low values 0.419 | S. cerevisiae deletion strains, locus YML070W, strain DAK1, hits give low values 0.426 | S. cerevisiae deletion strains, locus YMR205C, strain PFK2 (second series), hits give low values 0.364 | S. cerevisiae deletion strains, locus YNL020C, strain ARK1, hits give low values 0.375 | S. cerevisiae deletion strains, locus YNL183C, strain NPR1, hits give low values 0.302 | S. cerevisiae deletion strains, locus YNL307C, strain MCK1 (second series), hits give low values 0.116 | S. cerevisiae deletion strains, locus YOL136C, strain PFK27, hits give low values 0.427 | S. cerevisiae deletion strains, locus YOR061W, strain CKA2, hits give low values 0.243 | S. cerevisiae deletion strains, locus YOR119C, strain RIO1, hits give low values 0.534 | S. cerevisiae deletion strains, locus YOR231W, strain MKK1, hits give low values 0.277 | S. cerevisiae deletion strains, locus YPL031C, strain PHO85, hits give low values 0.576 | S. cerevisiae deletion strains, locus YPL153C, strain RAD53, hits give low values 0.436 | S. cerevisiae deletion strains, locus YPL204W, strain HRR25, hits give low values 0.535 | S. cerevisiae deletion strains, locus YPL256C, strain CLN2, hits give low values 0.243 | S. cerevisiae deletion strains, locus YPR106W, strain ISR1, hits give low values 0.421 | S. cerevisiae deletion strains, locus YPR111W, strain DBF20, hits give low values 0.319 | S. cerevisiae deletion strains, strain NNK1, hits give low values 0.434

NC(=O)CCSCCC(N)=O
inactive: S. cerevisiae deletion strains, locus YAL013W, strain DEP1, hits give low values 0.992 | S. cerevisiae deletion strains, locus YBR229C, strain ROT2, hits give low values 0.995 | S. cerevisiae deletion strains, locus YDL101C, strain DUN1, hits give low values 0.996 | S. cerevisiae deletion strains, locus YDL134C, strain PPH21, hits give low values 1.02 | S. cerevisiae deletion strains, locus YDR150W, strain NUM1, hits give low values 0.999 | S. cerevisiae deletion strains, locus YEL061C, strain CIN8, hits give low values 1.01 | S. cerevisiae deletion strains, locus YGR078C, strain PAC10, hits give low values 0.988 | [1] 0.972 | S. cerevisiae deletion strains, locus YHR087W, strain rtc3, hits give low values 1 | S. cerevisiae deletion strains, locus YJR043C, strain POL32, hits give low values 0.976 | S. cerevisiae deletion strains, locus YJR075W, strain HOC1, hits give low values 1 | S. cerevisiae deletion strains, locus YLR039C, strain RIC1, hits give low values 1.02 | S. cerevisiae deletion strains, locus YLR058C, strain SHM2 (second series), hits give low values 0.997 | S. cerevisiae deletion strains, locus YLR085C, strain ARP6, hits give low values 1.06 | S. cerevisiae deletion strains, locus YLR262C, strain YPT6, hits give low values 1.03 | S. cerevisiae deletion strains, locus YML094W, strain GIM5, hits give low values 1.01 | S. cerevisiae deletion strains, locus YMR219W, strain ESC1, hits give low values 1.01 | S. cerevisiae deletion strains, locus YMR263W, strain SAP30, hits give low values 0.991 | S. cerevisiae deletion strains, locus YMR307W, strain GAS1, hits give low values 1.09 | S. cerevisiae deletion strains, locus YNL153C, strain GIM3, hits give low values 0.979 | S. cerevisiae deletion strains, locus YNL298W, strain CLA4 (second series), hits give low values 0.988 | S. cerevisiae deletion strains, locus YNL322C, strain KRE1, hits give low values 1.03 | S. cerevisiae deletion strains, locus YNR030W, strain Alg12, hits give low values 0.981 | S. cerevisiae deletion strains, locus YPL055C, strain LGE1, hits give low values 1.02 | S. cerevisiae deletion strains, locus YPL241C, strain CIN2, hits give low values 0.995 | S. cerevisiae deletion strains, locus YPR135W, strain CTF4, hits give low values 0.92 | S. cerevisiae strains, strain wild type, hits give low values 1.02
